Here are results for 45 compounds from PMC4336329 (PLoS ONE, 2015).

The whole screen tested about 310,000 compounds, of which about 14,000 (4.5%) showed an effect of 50% or more. Effects have a minus sign here. The sample holds strong results, similar compounds and a random draw of the others, so the mix is not that of the screen.
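Note: peak tail current of the secondary pulse compared with the same well before compound.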

In the assay the target is human ether-à-go-go-related gene (hERG) potassium channel (human, UniProt Q12809). Briefly: primary screen, population patch clamp on CHO cells stably expressing hERG; higher = less effect of the substance.
human ether-à-go-go-related gene (hERG) potassium channel, sequence (Q12809 whole entry, looked up): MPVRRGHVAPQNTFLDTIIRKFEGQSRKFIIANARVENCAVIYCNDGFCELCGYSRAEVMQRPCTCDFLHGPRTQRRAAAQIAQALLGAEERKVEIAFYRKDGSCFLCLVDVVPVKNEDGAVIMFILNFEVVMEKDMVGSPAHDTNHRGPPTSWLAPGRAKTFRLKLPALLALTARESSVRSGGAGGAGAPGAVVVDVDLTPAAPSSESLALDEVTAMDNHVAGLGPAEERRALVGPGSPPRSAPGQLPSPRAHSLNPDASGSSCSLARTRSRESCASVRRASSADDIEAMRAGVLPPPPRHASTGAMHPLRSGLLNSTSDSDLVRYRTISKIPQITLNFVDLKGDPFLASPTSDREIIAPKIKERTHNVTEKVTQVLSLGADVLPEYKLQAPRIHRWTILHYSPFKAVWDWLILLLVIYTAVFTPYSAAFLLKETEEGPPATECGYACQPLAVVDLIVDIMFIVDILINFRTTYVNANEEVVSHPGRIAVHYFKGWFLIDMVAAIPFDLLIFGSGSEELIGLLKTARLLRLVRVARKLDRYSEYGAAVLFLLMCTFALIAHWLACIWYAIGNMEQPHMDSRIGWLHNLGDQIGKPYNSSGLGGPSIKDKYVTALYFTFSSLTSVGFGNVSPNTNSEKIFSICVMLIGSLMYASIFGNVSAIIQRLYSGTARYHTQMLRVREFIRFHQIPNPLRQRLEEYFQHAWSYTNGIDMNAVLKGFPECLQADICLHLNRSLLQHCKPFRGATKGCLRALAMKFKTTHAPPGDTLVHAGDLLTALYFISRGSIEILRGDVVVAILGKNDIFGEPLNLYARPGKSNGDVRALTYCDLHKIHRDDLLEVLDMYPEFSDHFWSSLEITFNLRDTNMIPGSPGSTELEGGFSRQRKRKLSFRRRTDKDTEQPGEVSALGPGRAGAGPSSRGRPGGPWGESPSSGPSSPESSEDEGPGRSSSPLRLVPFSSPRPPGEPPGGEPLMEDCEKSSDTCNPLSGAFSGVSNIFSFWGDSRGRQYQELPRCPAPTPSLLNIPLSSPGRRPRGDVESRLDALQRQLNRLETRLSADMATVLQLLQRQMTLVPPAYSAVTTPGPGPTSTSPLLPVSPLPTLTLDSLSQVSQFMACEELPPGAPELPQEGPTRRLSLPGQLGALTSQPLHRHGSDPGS
With `O=C1OC(CO)CN1Cc1ccccc1` (stereo not drawn), the “hERG current change (%, negative = inhibition) at 10uM” value is 12.3%. The result for `Cc1cc(C)n2nc(C(=O)NCc3ccco3)cc2n1` reads 10.4%; that for `CCOC(=O)C1CCN(C(=O)CCNS(=O)(=O)c2ccc3c(c2)CCN3C(=O)CC)CC1`, 7.82%; that for `O=C(NCCc1ccccc1F)C1CCC(=O)N(CCCN2CCCC2=O)C1` (stereo not drawn), -7.84%. Take `Fc1ccccc1NC(=S)N1CCN(C/C=C/c2ccccc2)CC1`: the “hERG current change (%, negative = inhibition) at 10uM” value worked out at -23.4%.

With `Fc1ccccc1-c1nc(N2CCCCC2)c2ccccc2n1`, the “hERG current change (%, negative = inhibition) at 10uM” value is -1.61%. Take `O=C(c1cc(-c2ccccc2Cl)nc2ccccc12)N1CCN(c2ccccc2O)CC1`: the “hERG current change (%, negative = inhibition) at 10uM” value was -22.6%. As for `CCCc1c(C(=O)Nc2ccc(F)cc2)cnn1-c1ccccc1`, the “hERG current change (%, negative = inhibition) at 10uM” value is 12.5%. On to `CC(=O)N1CCN(C(=O)COc2ccc3oc4c(c3c2)CCCC4)CC1`, for which the “hERG current change (%, negative = inhibition) at 10uM” value is given as -25.4%. Consider `CN(C)c1ccc(C2SCCN2C(=O)c2ccc([N+](=O)[O-])cc2)cc1` (stereo not drawn), for which the “hERG current change (%, negative = inhibition) at 10uM” value is recorded as -66.7%. Turning to `Clc1ccc(-n2ncc3c(NCc4ccccn4)ncnc32)cc1`, the “hERG current change (%, negative = inhibition) at 10uM” value is listed as 4.15%.

Consider `N#Cc1c(NCCO)nc(NCc2ccccc2)c2c1CCN(Cc1ccccc1)C2`, for which the “hERG current change (%, negative = inhibition) at 10uM” value is -27.1%.

For `Cc1[nH]n(-c2cccc(Cl)c2)c(=O)c1-c1ccccc1`, the “hERG current change (%, negative = inhibition) at 10uM” value was 17.1%. Take `COc1ccccc1C(=O)Nc1ccnn1C1CCN(Cc2ccccc2OCCO)CC1`: the “hERG current change (%, negative = inhibition) at 10uM” value is recorded as -78.7%. The figure for `Cc1cccc(NC2=NC(C)(C)N=C(N)N2)c1C` is 16.5%; for `Cc1ccc(C2Oc3ccccc3C3=C2C(c2cccs2)n2ncnc2N3)cc1` (stereo not drawn) it is -7.55%; for `CN(C)/C=N/c1c(C(=O)NCc2ccccc2)nnn1Cc1ccccc1` it is -12.2%. In the case of `CC(Oc1ccc2oc(-c3ccccc3)c(C(=O)O)c2c1)C(=O)O` (stereo not drawn), the “hERG current change (%, negative = inhibition) at 10uM” value stood at 14.7%.

Regarding `Cl.Clc1ccc(CNC2CCCC2)cc1`, the “hERG current change (%, negative = inhibition) at 10uM” value was -13.1%. In the case of `CC(C)C(=O)c1cn(Cc2ccccc2C#N)c2ccccc12`, the “hERG current change (%, negative = inhibition) at 10uM” value is on record as -10.8%.

As to `Clc1ccc(CSc2nnc3c(n2)[nH]c2ccccc23)cc1`, the “hERG current change (%, negative = inhibition) at 10uM” value is reported as -1.62%. The result for `O=C(NCc1cccs1)c1cc(S(=O)(=O)N2CCCCC2)ccc1Cl` reads 5.07%; that for `Clc1ccc(OCCCNCc2ccccc2)c(Br)c1.O=C(O)C(=O)O`, -64.4%; that for `O=C(CSc1ccccc1)N[C@@H](Cc1ccccc1)C(=O)O`, 13.7%. Consider `CC1CCC2(CC1)NC(=O)N(CC(=O)Nc1ccc3[nH]c(=O)[nH]c3c1)C2=O` (stereo not drawn), for which the “hERG current change (%, negative = inhibition) at 10uM” value was 0.0265%.

`Cc1cccc(OCC(=O)Nc2cc(S(=O)(=O)N3CCCCC3)ccc2N2CCN(C)CC2)c1`: the “hERG current change (%, negative = inhibition) at 10uM” value is on record as -63%.

Turning to `Cc1ccnc(SCc2cn3c(C)cc(C)nc3n2)n1`, the “hERG current change (%, negative = inhibition) at 10uM” value was determined as -3.93%. The result for `CCN(CC)CCCN=C(C)c1c(O)n(C2CCCCC2)c(=O)[nH]c1=O` reads -48.7%. On to `CCOC(=O)c1sc(N(Cc2ccccc2)C(=O)CSc2nnc(C3CC3)n2N)nc1C`, for which the “hERG current change (%, negative = inhibition) at 10uM” value is -26.7%. `C/C=C(/C)C(=O)O[C@@H]1c2cc3c(c(OC)c2-c2c(cc(OC)c(OC)c2OC)[C@@H](OC(C)=O)[C@@H](C)[C@H]1C)OCO3`: the “hERG current change (%, negative = inhibition) at 10uM” value is recorded as 4.78%.

Consider `CS(=O)(=O)Nc1ccc(C2=NN(S(=O)(=O)c3ccc(F)cc3)C(c3ccco3)C2)cc1` (stereo not drawn), for which the “hERG current change (%, negative = inhibition) at 10uM” value is reported as -70.2%. In the case of `Cn1cnnc1SCc1cccc(Br)c1`, the “hERG current change (%, negative = inhibition) at 10uM” value is on record as 0.347%.

For the compound `COc1ccc(/C(O)=C2\C(=O)C(=O)N(CCN(C)C)C2c2cc(OC)c(OC)c(OC)c2)c(C)c1` (stereo not drawn), the “hERG current change (%, negative = inhibition) at 10uM” value is listed as 3.79%. The result for `COc1ccccc1NC(=O)c1sc2nc(N3CCOCC3)c3c(c2c1N)CCCC3` reads 15.2%; that for `O=C1CC(NS(=O)(=O)c2cccs2)CN1c1cccc(F)c1` (stereo not drawn), -6.29%; that for `Cc1ccc(C)c(NC(=O)CN(C)C(=O)c2ccc(Cl)nc2)c1`, -7.48%.

As for `CCN(CC)S(=O)(=O)c1ccc(NS(=O)(=O)c2cccc(C)c2)cc1`, the “hERG current change (%, negative = inhibition) at 10uM” value is recorded as -20.4%. The result for `COCCNC(=O)C(c1cccs1)N(CCc1ccccc1)C(=O)Cn1nnc2ccccc21` (stereo not drawn) reads 6.51%; that for `O=C(CSc1cccc(C(F)(F)F)c1)Nc1cc(S(=O)(=O)N2CCCC2)ccc1Cl`, -5.28%; that for `CCCCNC(=S)N(C)/N=C/c1ccc2c(c1)OCO2`, -50.1%. Turning to `Cc1ccc(-c2nnc(OCC3CCCO3)c3ccccc23)cc1` (stereo not drawn), the “hERG current change (%, negative = inhibition) at 10uM” value was -65.2%.

Turning to `COc1ccc(C)cc1NC(=O)CN1CCN(S(=O)(=O)c2ccc(Br)cc2)CC1`, the “hERG current change (%, negative = inhibition) at 10uM” value is listed as -30.5%. The result for `COCCn1c(=O)c2c(nc3n2CCCN3CCc2ccccc2)n(C)c1=O` reads -31.2%.

For `O=C(Cn1c(=O)oc2ccccc21)Nc1ccccc1C(F)(F)F`, the “hERG current change (%, negative = inhibition) at 10uM” value is on record as 21.6%. Turning to `O=c1c2c(nc3c(-c4ccccc4)c[nH]n13)CCC2`, the “hERG current change (%, negative = inhibition) at 10uM” value stood at 10.9%.
